In the library only some 9.5% were active in any assay of this set; here they are far more common.
ALDH1A1 inh: blocks purified human ALDH1A1 activity | AID 1030 | actives 7.3% (n = 220,000) | P00352 | Purified ALDH1A1, NADH fluorescence, propionaldehyde substrate | Potency, µM (top dose mostly 75.3 µM), without a hit: at the top dose activity, negative = inhibition, most hits filed as inhibitors; active = well fitted inhibition curve with a large enough effect, not every such curve was filed as active; inconclusive = small, poorly fitted or top-dose-only effect, or another doubt; inactive = no such curve, though single readings can be large or run the other way;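 note: plate controls were no enzyme wells and a reference inhibitor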
Target sequence (P00352 whole entry, looked up): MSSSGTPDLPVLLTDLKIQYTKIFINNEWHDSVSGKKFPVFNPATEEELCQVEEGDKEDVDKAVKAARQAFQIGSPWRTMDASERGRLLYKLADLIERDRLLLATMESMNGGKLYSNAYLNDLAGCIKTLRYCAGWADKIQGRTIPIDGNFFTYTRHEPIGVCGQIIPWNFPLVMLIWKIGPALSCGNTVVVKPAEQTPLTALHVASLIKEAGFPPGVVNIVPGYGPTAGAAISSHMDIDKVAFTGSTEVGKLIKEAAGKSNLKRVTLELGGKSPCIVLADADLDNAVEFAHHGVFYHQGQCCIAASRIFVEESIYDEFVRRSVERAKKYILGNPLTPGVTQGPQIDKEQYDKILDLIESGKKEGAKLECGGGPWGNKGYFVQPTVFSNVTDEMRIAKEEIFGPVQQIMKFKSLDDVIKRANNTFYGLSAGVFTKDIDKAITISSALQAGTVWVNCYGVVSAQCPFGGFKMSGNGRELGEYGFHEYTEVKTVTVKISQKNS
NPSR antagonist: antagonists of human neuropeptide S receptor cAMP signaling; AID 1461; actives 1% (n = 220,000); CHO-NPSR cells, cAMP TR-FRET, antagonist mode; Potency, µM (series often up to 38.3 µM), inactives show at the highest dose activity change, negative = inhibition, actives largely listed as inhibitors; note: nearly all actives have a fitted effect of over 50% in size
Tau fibril FP: tau fibrillization inhibition (FP) | actives 0.39% (n = 280,000) | K18 P301L tau heparin fibrillization, Alexa594 FP, 6 h | Potency, µM (highest dose often 57.7 µM), without a hit: at the top dose activity, negative = inhibition, actives largely listed as inhibitors; note: nearly all actives have a fitted effect of over 55% in size
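K18 P301L tau (15 uM unlabeled/0.24 uM Alexa 594-labeled, final) + compound + heparin 20 uM final; 100 mM NaOAc pH 7; 6 hr 37 C; ThT 30 uM final added, 1 hr RT; FP ex 555/em 632 nm.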
HPGD inh: blocks human HPGD enzyme activity | purified HPGD, NADH fluorescence kinetic, PGE2 substrate | Potency, µM, without a hit: at the top dose activity change, negative = inhibition, actives largely listed as inhibitors | actives 4.3% (n = 150,000) | AID 894; active = well fitted inhibition curve with a large enough effect, not every such curve was filed as active; inconclusive = small, poorly fitted or top-dose-only effect, or another doubt; inactive = no such curve, though single readings can be large or run the other way
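20 nM HPGD preincubated 15 min at room temperature with compound in 50 mM Tris-HCl pH 8, 0.01% Tween 20. Started with 1 mM NAD+ and 30 uM prostaglandin E2; NADH fluorescence (360/450 nm) read 5 times over 30-s intervals, last minus first.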
Tau ThT inhib: inhibitors of human tau fibril formation, thioflavin T binding. P10636. recombinant tau K18 P301L, heparin-induced fibrillization, ThT fluorescence. Potency, µM (titrated, usually from 57.4 µM), inactives show top-dose activity, negative = inhibition, most hits filed as inhibitors. actives 2.1% (n = 270,000). AID 1460; note: nearly all actives have a fitted effect of over 55% in size
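Recombinant human tau K18 fragment […] carrying P301L, 15 uM unlabeled plus 0.24 uM Alexa 594-labeled, was fibrillized with 20 uM heparin in 100 mM sodium acetate pH 7 for 6 hr at 37 C; 30 uM ThT fluorescence read after 1 hr.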
Tau fluor counter: counter-screen for tau fibril formation inhibitors; tau K18 P301L (four-repeat tau fragment) Alexa594 fluorescence, heparin fibrillization; Potency, µM (series often up to 57.7 µM), without a hit: at the highest dose activity change, negative = decrease; actives 0.93% (n = 280,000); note: nearly all actives have a fitted effect of over 55% in size
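Human K18 P301L tau (15 uM unlabeled plus 0.24 uM Alexa 594-labeled, final) in 100 mM sodium acetate pH 7 was mixed with compound and 20 uM heparin and incubated 6 hr at 37 C.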
An asterisk follows results filed as active; u = inconclusive; x = no result shown; [ ] = dose if it differs, or a comment. Unless noted, calls come from the whole dose curve; as a rule, active = well fitted curve in the direction sought with a large enough effect; inconclusive = small, poorly fitted or top-dose-only effect, or another doubt; inactive = no such curve, though single readings can be large; an effect the other way counts as inactive or inconclusive. Unless noted, % is set by controls: 0 for no effect and ±100 for the full control effect; potency is the fitted concentration of half-maximal effect.

SMILES	ALDH1A1 inh	NPSR antagonist	Tau fibril FP	HPGD inh	Tau ThT inhib	Tau fluor counter
CCCSc1nc(O)c(C(c2ccc(OC)c(O)c2)c2c(O)nc(SCCC)n(C)c2=O)c(=O)n1C	u	-49%	u	-25%	4µM*	-16%
COc1ccc(C(=O)NC2CCN(C(=S)Nc3ccc(C)cc3)CC2)cc1	3%	8%	-3%	x	-14%	-10%
COc1ccccc1N1CCN(C(c2ccc(N(C)C)cc2)c2nnnn2CCc2ccccc2)CC1 (stereo unspecified)	22µM*	-30%[46.1 µM]	2%	-22%	u	u
Cc1nn(-c2ccccc2)c(C)c1C(=O)OCC(=O)NCc1ccco1	22µM*	-12%[46.1 µM]	-15%	-17%	u	-15%
CC1(C)Cc2ccccc2-c2nnc(-c3ccccc3)n21	-1%	-10%[46.1 µM]	0%	-2%	-10%	4%
CCN(CC)c1ccc(/C=N/NC(=O)Cc2cccs2)c(O)c1	u	-25%	13%	u	u	13µM*[quencher]
CSc1ncc(C(=O)NCc2ccc(C)cc2)c(-c2ccccc2)n1	x	x	-11%	x	-1%	-9%
COc1ccc(C(c2nnnn2Cc2ccccc2)N2CCN(c3ccccc3)CC2)cc1 (stereo unspecified)	-3%	u	8%	-12%	-8%	-23%
Cc1c(Cl)cccc1NC(=S)NCCc1ccc(C(F)(F)F)cc1	-1%	-42%	u	x	-7%	u
COc1ccccc1Nc1cc(C(=O)NCCCN2CCOCC2)c2ccccc2n1	-11%	-8%[46.1 µM]	6%	-16%	-5%	-24%
CN(C(=O)c1ccc2c(Cl)c3c(nc2c1)CCC3)c1ccccc1	u	-13%	-3%	4.5µM*	-18%	-5%
CCN(CC)c1ccc(NC(=S)NC(=O)c2ccco2)cc1	25µM*	-26%	u	x	u	-26%
COc1ccc(NC(=O)c2cccc(OS(=O)(=O)N(C)C)c2)cc1	4µM*	19%	-2%	x	13%	7%
CNC(=O)CSc1nnc(NC(=O)Nc2ccccc2)s1	x	x	-4%	x	-7%	-9%
COc1ccc(-c2n[nH]c(=S)n2/N=C/C=C/c2ccccc2OC)cc1	1%	-8%	u	1.3µM*	-4%	u
O=C(O)CCCNc1cc(N2CCC3(CC2)OCCO3)c2noc3c2c1C(=O)c1ccccc1-3	u	10µM*	u	-30%	25µM*	u
CSc1ccccc1C(=O)C1CCCN(C(=O)c2csnn2)C1 (stereo unspecified)	-4%	-22%	-2%	x	7%	5%
COc1ccc(Nc2c3c(nc4ccc(NC(=O)c5cc(Cl)ccc5OC)cc24)CCCC3)cc1OC	x	x	-6%	x	7.1µM*	u
O=c1[nH]c(=O)c2nnc(N/N=C/c3ccccc3F)nc2[nH]1	x	9%	1%	x	x	-1%
O=C(O)c1ccc2nc(-c3ccco3)c(-c3ccco3)nc2c1	u	-7%	10µM*	x	7.9µM*	u
COc1ccccc1C1C([N+](=O)[O-])=CC([N+](=O)[O-])=CN1C (stereo unspecified)	13µM*	-13%	6%	-10%	u	-2%
COc1cccc(CNS(=O)(=O)c2ccc3c(c2)C(C(C)C)C(=O)N3)c1 (stereo unspecified)	x	x	-11%	x	-2%	-6%
COc1ccc(C(C)=O)cc1COC(=O)c1ccc2c(c1)OCO2	10µM*	-18%[46.1 µM]	u	-14%	-6%	-16%
CCN(CC)c1ccc(NC(=O)c2ccco2)cc1	-4%	-20%[46.1 µM]	9%	-16%	u	-14%
O=C(O)c1ccc(C[n+]2c(-c3ccccc3)csc2Nc2ccccc2)cc1	-14%	-58%	4%	16µM*	u	-17%
